± gives the standard deviation of the averaged measurements. Whole data set: some 25,000 sequences, median “ln(normalized median fluorescence intensity)” near 7.9, cut for the highest 2% near 11. Shown is part of a subset that was picked to be rich in the highest values.
tested on: PfAP2-I AP2 domain 3 (GST-tagged); test: gcPBM binding intensity (ln(normalized median fluorescence intensity)); higher = stronger DNA binding
Method in brief: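 GST-fused DNA-binding domains of P. falciparum, expressed in E. coli, were applied at about 25 μg on average for 1 h to an Agilent 4 × 180k array of primer-extended double-stranded 36-bp intergenic genomic probes and negative controls. Binding intensity is the highest Masliner-normalised natural-log median intensity across replicate spots of either probe orientation, measured with Alexa488 anti-GST antibody and a 488 nm scan.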

Sequence	gcPBM binding intensity (ln)
TTTTCTTGGTTCAGTGTGCACTTATATATATATATA	10.3 ± 0.2
TCATATATATTATACACACACATATATAAATATATA [CACACA_site967]	7.87 ± 0.54
CTATTTAAAATATGAACACACATTATTTGTTTTAGA [CACACA_site2713]	7.42 ± 0.43
AAAAAAATTACGCAAGTGCATATAATTTAACAAAAA	9.625 ± 0.007
TTTGTTATATTTAATACACACATATTATAAACCCAT [CACACA_site3716]	7.95 ± 0.59
TCTTTCTCTCTTCAAAGTACATATAATATATACTTC [XGTACX_site7982]	7.88 ± 0.52
TCTATAAAGTTCCATACATGCGCCATCATTTATATT [TGCATGCA_site195]	7.97 ± 0.79
TATAAACTTAATTTGAGTACTTAATAATAATTTTGT [XGTACX_site3730]	7.38 ± 0.47
TATAAATAGATATATACACACTTGTGCAGAATATTA [CACACA_site7112]	9.37 ± 0.099
AAATAATTATTTATCACACATATGTATTTATATATA [CACACA_site4589]	7.66 ± 0.43
AAAAATAAAGGGTGTGCACACAAAAATATATATATA [CACACA_site1727]	9.8 ± 0.14
ATAGTTTAATTTATATGTACATATAATATTGATTTG [XGTACX_site7520]	7.89 ± 0.41
ATGGATTTTACCATAGCACACATATATGAATATTTT [CACACA_site8535]	7.96 ± 0.54
TATATGTATGTATGTACACACAAAAAATGGAATATA [CACACA_site3717]	7.93 ± 0.35
ATTTTTATTCAGTTCACACACGCTTTAATATTATAT [CACACA_site3465]	8.3 ± 0.58
AAAAAGAACAGAAACACACAAATAAAATAAAATTGT [CACACA_site6921]	7.72 ± 0.61
AAAGAAAATAACAAAATTTTGAAAACATCACATTCG [CACACA_negctrl_site89]	7.63 ± 0.69
TTTTTTTTTTTTGAAACATGCATTGTTTTATTCTTA [TGCATGCA_site15]	7.99 ± 0.85
TTTTTATAGAATTTAACACACATTTCATATAAAAAA [CACACA_site7453]	7.86 ± 0.47
ATTTTTTTATTTTGTGCACACACATAAAAATATATA [CACACA_site762]	11.1 ± 0.27
TATATTTCAGGGGGGAGTACAAATTTTTTTATATAA [XGTACX_site1600]	11 ± 0.52
AATGCACTATTTAAAAGTACACATAAGAAAAGCATA [XGTACX_site1739]	9.24 ± 0.28
ATATTTTTTTTTTTCACACACATTTATATTGTATTA [CACACA_site5695]	8.01 ± 0.79

Sequence	gcPBM binding intensity (ln)
AAAAAAAAAAAAAAGGTGCATACTTTGAATTAATAT [GTGCAC_site9401]	9.87 ± 0.17
CTTATTTTGTTATAAGTGCATTTTTTAAAATTTCTT	9.05 ± 0.42
TATAAAAATATTTCTACACACATTAATATATATATA [CACACA_site1150]	8.97 ± 0.042
ATATATATGTATACATGTACATATTTTATTATGTGC [XGTACX_site7207]	7.9 ± 0.61
TAAATCAAAATAATTTAACACACAATTTTAATACTG [CACACA_site8744]	7.34 ± 0.54
TTTACTTTTTTTTCTTGTACTCATACATACTATCAT [XGTACX_site4919]	7.84 ± 0.83
TTCCAAAAAGTTATTACACACATATGTGCACATATA [CACACA_site6465]	10 ± 0.4
TTCATATTATAGTGCACACAAAAATATATATATGGT [CACACA_site2855]	11.3 ± 0.43
ATTTTATTTTCATATGAACACACATATATATATTAT [CACACA_site8741]	8.35 ± 0.45
ACAAGACAGATATATACACACATACATACATACATA [CACACA_site7472]	8.12 ± 0.64
AATAATATTTATTTTTGTACATATGTGCATTATAAA [XGTACX_site3682]	11 ± 0.98
TATTACATACATATCTGTACATATATTAATGCACAA [XGTACX_site3315]	11.6 ± 1
CATAAATCAGCCATAACACACATACCTATATACATA [CACACA_site6324]	7.75 ± 0.57
AGTTTGCATATGGAAGTGCATTACCTTGAACATCAT	11.2 ± 0.38
AAATTAGACTATAATACACACATAAAAAAAAAATCA [CACACA_site7672]	7.79 ± 0.4
AGTTATAAACATATGTGTACTTATAAAAACATATAG [XGTACX_site3268]	7.87 ± 0.47
TTTTTTTCATAATATACACACAAAAAAAAAAAAAAA [CACACA_site3224]	8.12 ± 0.68
ATATATTAAAAGGATTAGGAAAAAATATGATTTATC [TGCATGCA_negctrl_site405]	7.55 ± 0.78
AATATTTATATTTACACACACATAATACCTATATGT [CACACA_site6167]	7.83 ± 0.42
AAAATTTATAGTATGGTGCATAAAAATATATATATA	11.4 ± 0.23
TTTAATCATATGTTATATAATAAGCCCCCCCCCCAA [CACACA_negctrl_site486]	11.1 ± 0.63
TCACCATATAAACGTGCACACTACAAAAATATATAA [CACACA_site5413]	11 ± 0.24
AAATAAAATAATAAAACATGCAAAAATAATGATTTA [TGCATGCA_site415]	7.71 ± 0.76

Sequence	gcPBM binding intensity (ln)
CAACCATTTGTAGGTAAACACACATTATTATTAATA [CACACA_site8842]	7.47 ± 0.46
AAAATATAAAATAATGCACACATAAACAAAAAATCA [CACACA_site8382]	10.8 ± 0.96
TTTATAAAGGGAAAGGTGCAAAAGGTGAAAGTTTTA	10.9 ± 0.44
ATATAAATACGGTGTGCACACACATAATATATATAT [CACACA_site2271]	9.52 ± 0.26
TATAGTTTTGAAAACAAACACACAAAAAAAAAAAAA [CACACA_site1691]	8.07 ± 0.7
AATTTATTAAAAAAATGTACTTATTTTTTTGTATAA [XGTACX_site5844]	7.61 ± 0.11
ATTAATAAAAAATTTTAAAAAATAAATAAAATAAAA [TGCATGCA_negctrl_site113]	7.58 ± 0.42
TTTTTTTGTTAAAAGGTGCTAATATATATAAGTGCT	10.1 ± 0.45
ATAAATAAAAATACATGAACAGGTCAGGTTATTTTT [CACACA_negctrl_site1007]	7.29 ± 0.61
TTTGTTCATATTATTGTGCACTTAAACGTAACAAAA [GTGCAC_site9505]	11.3 ± 0.39
TATTGGATCACACAAAAATGTATAAATAAATAGAAA [TGCATGCA_negctrl_site490]	7.7 ± 0.61
TGAAGGATATATTCCGTGCACATATAAATATATACA	11.035 ± 0.007
ACATATATATATATATATATATATATATTACATTTA [CACACA_negctrl_site627]	8.54 ± 0.28
TTTTTTTTTTCTTTTTGTACATATTCATAACAAGTA [XGTACX_site2784]	8.12 ± 0.5
AGATATTATAATTAATGTACAAAAAGAAAAAATAGA [XGTACX_site8964]	7.86 ± 0.64
AAATATTATTGACGATGTACTTCTATTCATAAGTAT [XGTACX_site3964]	7.55 ± 0.5
TAATATAATCTGAGTGCACACAAATAAATAAACATA [CACACA_site8032]	10.5 ± 0.14
TAATTTTATATTAAAAGTACATAATAAAAACTATAA [XGTACX_site8779]	7.79 ± 0.22
ATTTTTTAAAATATTTGTACATATATAATGCATATA [XGTACX_site7026]	8.17 ± 0.17
GTATTTATAATACGGCGTACATAAAAAAAAAAAAAA [XGTACX_site3705]	8.14 ± 0.45
ATAAAATATCAATACCGTACACAAGCAGGTAAAATA [XGTACX_site3719]	7.82 ± 0.8
ATACAGTTGCATATGGTGCACGAATAATACACCTAT	11 ± 0.25
ATATATCTTTATATAGTGCATTAAATATGTTGTAAT [GTGCAC_site9953]	11.5 ± 0.54

Sequence	gcPBM binding intensity (ln)
AATATAATATAATGCACACATAAACAAAAAAAAAAA [CACACA_site783]	11.2 ± 1
TATATATATATGTGCACACATAATAAAAAAAAAAAT [CACACA_site3831]	10.3 ± 0.11
TAAAACACTCATGGCACACATAAAACATTTTTATGA [CACACA_site3574]	8.18 ± 0.24
TATAATATGACAAGAAGTACATATATTTACATATAT [XGTACX_site1571]	7.54 ± 0.29
TAAAATAATATTTATGTGCACATATAATTATTAATT	10.395 ± 0.007
TCAACACACGTGGAATGTACTTTAGTATAAGAATTC [XGTACX_site7842]	7.74 ± 0.64
CTTTTTAAATTAAAATGTACAGAAAAATATTATTAT [XGTACX_site8760]	7.72 ± 0.69
AATATAACTTTTTGCACACTTAATTTTTTTTTTTAA [CACACA_site3365]	9.79 ± 0.11
AAAGTGTTAACCTAATCTTTAGTTTTTAAACAATAT [CACACA_negctrl_site841]	7.49 ± 0.59
TATTTTTTTTTATTTTTTTTTATTTTGTTTTTTTAT [TGCATGCA_negctrl_site315]	7.32 ± 0.52
TTCTGACCAATGCTATAAAATAATACAAAAGAAAAA [GTGCAC_negctrl_site3]	7.83 ± 0.35
AAGAATTTTCGATTTGCACACATTTGTAAAATAAAA [CACACA_site2354]	9.16
TTTTTTTTTTTAAATACATGCATGTCCTATTTAAAT [TGCATGCA_site494]	7.92 ± 0.89
TCTTTATATCATCTTTCTAAATATATATATATATAA [CACACA_negctrl_site77]	7.84 ± 0.55
GGAAAATTATCAATAGCATGCAAAATGTGAATATTA [TGCATGCA_site901]	7.61 ± 0.7
AGTGTTTTTTATAAAGTGCAATATAAAAACAAAATG	11.3 ± 0.75
TTTTGTAAAAAGAAAAATTAGAATATATCGTATATA [XGTACX_negctrl_site617]	7.19 ± 0.45
GTGCATAAATCATACACACACACATATATAAATATA [CACACA_site7188]	10.5 ± 0.65
TTATAATTTTAATGTGCACACAATTAAAATATTATA [CACACA_site5172]	10.79 ± 0.085
TAAATTATAACGTGCACACATATTTAAAATGAAATG [CACACA_site2820]	11.3 ± 0.23
TTCATATATTATTATGCATGTTCATAAATTATCTAA [TGCATGCA_site896]	7.88 ± 0.58
TTCTATATATTATATGCATGTAAAACATATTAAAAT [TGCATGCA_site662]	7.93 ± 0.61
